Source: PubChem BioAssay (Tox21)
Results filed as inconclusive are left out. Activity calls are given as the source filed them. Unless noted, calls follow the shape of the dose curve; as a rule, active = well fitted curve in the direction sought with a large enough effect in the repeat runs; inconclusive = weak or mixed curves; inactive = no such curve, though single readings can be large; an effect the other way counts as inactive or inconclusive.

Test: qHTS assay to identify small molecule phospholipidosis (PLD) inducers (AID 1259344; active = well fitted curve in the direction sought with a large enough effect; an effect the other way counts as inactive or inconclusive)
Conditions: HepG2 phospholipidosis, LipidTOX Red imaging, 24 h; series mostly up to 38.3 µM; PLD induction: at the top concentration
In short: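 Quantitative HTS in HepG2: compound plus LipidTOX Red dye for 24 h, paraformaldehyde fixation with Hoechst 33342, widefield high-content imaging; amiodarone as positive and DMSO as negative control.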
% is scaled to controls: 0 for no effect and ±100 for the full control effect.

Row | SMILES | PLD induction
1 | CN1C[C@H]2c3ccccc3Oc3ccc(Cl)cc3[C@@H]2C1 | 1.39% [at 7.66 µM] (inactive)
2 | C[N+](C)(C)CCOC(=O)CCC(=O)OCC[N+](C)(C)C | -0.366% (inactive)
3 | C=CCOc1ccccc1OCC(O)CNC(C)C (stereo not given) | -1.04% [at 15.5 µM] (inactive)

Test: qHTS assay to identify small molecule HDAC inhibitors (AID 1259364); also: nearly all actives have a fitted effect of over 45% in size; also: potency is read from the fitted curve at half-maximal effect; as to activity change, negative = inhibition: top concentration of the series differs between compounds
Conditions: HCT-116 HDAC-Glo I/II luminescence, 2 h; series mostly up to 92.4 µM; activity change, negative = inhibition: at the top concentration
In short: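 Wild-type HCT-116 cells were plated overnight, exposed to compounds for 2 h at 37 °C, then given HDAC-Glo class I/II luminogenic reagent for 30 min at room temperature before luminescence was read.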

Row | SMILES | activity change, negative = inhibition | Potency
4 | CC1OC(=O)C(C)OC1=O (stereo not given) | 2.04% (inactive) | –
5 | CC(C)Cc1ccc(C(C)C(=O)OCc2ccccn2)cc1 (stereo not given) | -5.27% [at 42.5 µM] (inactive) | –
6 | CCOc1ccc(O)cc1 | -4.51% (inactive) | –
7 | CN1C[C@H]2c3ccccc3Oc3ccc(Cl)cc3[C@@H]2C1 | 1.07% [at 42.5 µM] (inactive) | –
8 | CC(=O)c1cccc([N+](=O)[O-])c1 | 4.68% (inactive) | –
9 | CC1CCC(=O)C1=O (stereo not given) | -3.31% (inactive) | –
10 | O=C(O)c1ccco1 | 1.41% (inactive) | –
11 | CN1Cc2cc(C(=O)N3CCC(C4CCNCC4)CC3)ccc2NC(CC(=O)O)C1=O (stereo not given) | -2.2% [at 42.5 µM] (inactive) | –
12 | CCOc1ccc(N)c([N+](=O)[O-])c1 | -11.9% (inactive) | –
13 | Nc1ccc([N+](=O)[O-])c(C(F)(F)F)c1 | 3.89% [at 42.5 µM] (inactive) | –
14 | CCCCCCCCCCO[C@@H]1O[C@H](CO)[C@@H](O)[C@H](O)[C@H]1O | -2.89% (inactive) | –
15 | O=P(O)(OCc1ccccc1)OCc1ccccc1 | 7.4% (inactive) | –
16 | C=CC1CC2C=CC1C2 (stereo not given) | -0.753% (inactive) | –
17 | Brc1c2ccccc2c(Br)c2ccccc12 | 3.07% [at 8.39 µM] (inactive) | –
18 | Brc1c2ccccc2cc2ccccc12 | -12.4% (inactive) | –
19 | O=C(OCCc1ccccc1)c1ccccc1 | – | 9.69 µM (active)
20 | CCC(CC)Nc1ccc(C)c(C)c1 | -6.17% (inactive) | –
21 | COc1ccc(C(=O)c2ccc(OC)cc2O)c(O)c1 | – | 30.9 µM (active)

Row | SMILES | activity change, negative = inhibition | Potency
22 | c1ccc(C(O[C@H]2CCCN(CCc3ccc4c(c3)OCO4)C2)c2ccccc2)cc1 | -1.59% [at 42.5 µM] (inactive) | –
23 | C[C@@H]1C[C@H]2[C@@H]3CCC4=CC(=O)C=C[C@]4(C)[C@@]3(F)[C@@H](O)C[C@]2(C)[C@@]1(O)C(=O)COC(=O)c1ccncc1 | -0.13% [at 42.5 µM] (inactive) | –
24 | CCCCCCCCCOS(=O)(=O)O | -9.22% (inactive) | –
25 | C/C=C(/C(=C/C)c1ccc(OC(C)=O)cc1)c1ccc(OC(C)=O)cc1 | 1.55% [at 42.5 µM] (inactive) | –
26 | ClCCOCCOCCCl | -2.2% (inactive) | –
27 | O=C1CCC(=O)O1 | 1.43% (inactive) | –
28 | C=C1[C@H]2CC[C@@H]3[C@H]2C(C)(C)CCC[C@]13C | 1.4% (inactive) | –
29 | COC(C)OC | 8.29% (inactive) | –
30 | Cc1oc(-c2ccccc2)nc1CCOc1cccc2c1ccn2CCC(=O)O | -3.73% (inactive) | –
31 | C[N+](C)(C)CCOC(=O)CCC(=O)OCC[N+](C)(C)C | 5.15% [at 42.5 µM] (inactive) | –
32 | CCCC(=O)Nc1ccc(O)c(C(C)=O)c1 | 0.169% [at 42.5 µM] (inactive) | –
33 | CCCCc1nc2cccnc2n1Cc1ccc(-c2ccccc2-c2nnn[nH]2)cc1 | 1.9% (inactive) | –
34 | CC1=CC=C(C(C)C)CC1 | -2.56% (inactive) | –
35 | C=CCOc1ccccc1OCC(O)CNC(C)C (stereo not given) | 0.062% [at 42.5 µM] (inactive) | –
36 | c1cc(CCCc2ccncc2)ccn1 | -4.08% (inactive) | –
37 | Cc1cc(C(=O)O)ccc1[N+](=O)[O-] | -28.2% (inactive) | –
38 | CN(C)c1ccc(CCO)cc1 | -2.11% (inactive) | –

Test: qHTS assay to identify small molecule HDAC inhibitors - cell viability counter screen (AID 1259365); also: nearly all actives have a fitted effect of over 50% in size
Conditions: HCT-116 viability, CellTiter-Glo ATP luminescence, 2 h; series mostly up to 92.4 µM; activity change, negative = cytotoxicity: at the top concentration
In short: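 Measured quantity is CellTiter-Glo luminescence from wild-type HCT-116 cells after compound incubation of 2hr at 37C, 5% CO2; reagent developed 30min at room temperature.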

Row | SMILES | activity change, negative = cytotoxicity
39 | CC1OC(=O)C(C)OC1=O (stereo not given) | -3.15% (inactive)
40 | CC(C)Cc1ccc(C(C)C(=O)OCc2ccccn2)cc1 (stereo not given) | -6.55% [at 42.5 µM] (inactive)
41 | CCOc1ccc(O)cc1 | 7.86% (inactive)
42 | CC(=O)c1cccc([N+](=O)[O-])c1 | 1.77% (inactive)
43 | CC1CCC(=O)C1=O (stereo not given) | 0.691% (inactive)
44 | O=C(O)c1ccco1 | -0.488% (inactive)
45 | CN1Cc2cc(C(=O)N3CCC(C4CCNCC4)CC3)ccc2NC(CC(=O)O)C1=O (stereo not given) | -0.542% [at 42.5 µM] (inactive)
46 | CCOc1ccc(N)c([N+](=O)[O-])c1 | 4.04% (inactive)
47 | Nc1ccc([N+](=O)[O-])c(C(F)(F)F)c1 | 3.01% [at 42.5 µM] (inactive)
48 | CCCCCCCCCCO[C@@H]1O[C@H](CO)[C@@H](O)[C@H](O)[C@H]1O | 0.765% (inactive)
49 | O=P(O)(OCc1ccccc1)OCc1ccccc1 | 7.72% (inactive)
50 | C=CC1CC2C=CC1C2 (stereo not given) | -3.11% (inactive)
51 | Brc1c2ccccc2c(Br)c2ccccc12 | 1.69% [at 8.39 µM] (inactive)
52 | Brc1c2ccccc2cc2ccccc12 | -0.284% (inactive)
53 | O=C(OCCc1ccccc1)c1ccccc1 | -7.97% (inactive)
54 | CCC(CC)Nc1ccc(C)c(C)c1 | -8.42% (inactive)

Row | SMILES | activity change, negative = cytotoxicity
55 | COc1ccc(C(=O)c2ccc(OC)cc2O)c(O)c1 | 0.546% (inactive)
56 | c1ccc(C(O[C@H]2CCCN(CCc3ccc4c(c3)OCO4)C2)c2ccccc2)cc1 | -8.47% [at 42.5 µM] (inactive)
57 | C[C@@H]1C[C@H]2[C@@H]3CCC4=CC(=O)C=C[C@]4(C)[C@@]3(F)[C@@H](O)C[C@]2(C)[C@@]1(O)C(=O)COC(=O)c1ccncc1 | 12.3% [at 42.5 µM] (inactive)
58 | CCCCCCCCCOS(=O)(=O)O | 4.06% (inactive)
59 | C/C=C(/C(=C/C)c1ccc(OC(C)=O)cc1)c1ccc(OC(C)=O)cc1 | 4.84% [at 42.5 µM] (inactive)
60 | ClCCOCCOCCCl | -5.82% (inactive)
61 | O=C1CCC(=O)O1 | 2.35% (inactive)
62 | C=C1[C@H]2CC[C@@H]3[C@H]2C(C)(C)CCC[C@]13C | 0.562% (inactive)
63 | COC(C)OC | 1.25% (inactive)
64 | Cc1oc(-c2ccccc2)nc1CCOc1cccc2c1ccn2CCC(=O)O | 4.17% (inactive)
65 | CCCC(=O)Nc1ccc(O)c(C(C)=O)c1 | 2.99% [at 42.5 µM] (inactive)
66 | CCCCc1nc2cccnc2n1Cc1ccc(-c2ccccc2-c2nnn[nH]2)cc1 | 6.8% (inactive)
67 | CC1=CC=C(C(C)C)CC1 | -0.71% (inactive)
68 | c1cc(CCCc2ccncc2)ccn1 | 2% (inactive)
69 | Cc1cc(C(=O)O)ccc1[N+](=O)[O-] | 2.02% (inactive)
70 | CN(C)c1ccc(CCO)cc1 | 4.52% (inactive)
